# In the supplement of paper PMC10037445:
# Whole data set: some 2,900 compounds, median “NF-kB SEAP reporter activity, fold change vs agonist alone” near 0.99, cut for the highest 2% near 2.6. What follows is part of a selection rich in the highest values, with near analogues and random picks from the rest.
# Columns and labels:
# [1] = test system: RAW-Dual; assay: NF-kB SEAP reporter activity, fold change vs agonist alone; cytotoxicity flag (confluency mask): not cytotoxic; higher = enhanced NF-kB activity
# Outline: (§1)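 Library stock was pin-tooled at 50 nL into 384-well plates of RAW-Dual macrophages (50,000 cells/well, DMEM), followed 1 h later by a PRR agonist, and the cells were kept at 37 °C, 5% CO2. Supernatant collected after 20 hours was read for IRF by QuantiLuc luminescence and for NF-κB by QuantiBlue absorbance at 620 nm. Reporter activity is fold change over agonist-alone wells, and a well counted as cytotoxic when its IncuCyte confluency was below 70% of agonist controls in both mask sets.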
# [2] = test system: RAW-Dual; assay: NF-kB SEAP reporter activity, fold change vs agonist alone; higher = enhanced NF-kB activity
# Outline: as §1
# [3] = test system: RAW-Dual; assay: NF-kB SEAP reporter activity, fold change vs agonist alone; cytotoxicity flag (confluency mask): cytotoxic (confluency <70% of control); higher = enhanced NF-kB activity
# Outline: as §1
# [4] = agonist: ODN 1826 (TLR9) 0.5 ug/mL
# [5] = agonist: Pam2CSK4 (TLR2/6) 0.1 ug/mL
# [6] = agonist: Pam3CSK4 (TLR2/1) 0.1 ug/mL
# [7] = library stock concentration (final ~1000-fold dilution): 10 mM, cytotoxicity flag (confluency mask): not cytotoxic, agonist: Imiquimod (TLR7) […]
# [8] = library stock concentration (final ~1000-fold dilution): 10 mM, cytotoxicity flag (confluency mask): not cytotoxic, agonist: MPLA (TLR4) […]
# [9] = library stock concentration (final ~1000-fold dilution): 1 mM, cytotoxicity flag (confluency mask): not cytotoxic, agonist: Imiquimod (TLR7) […]
# [10] = library stock concentration (final ~1000-fold dilution): 1 mM, cytotoxicity flag (confluency mask): not cytotoxic, agonist: MPLA (TLR4) […]
smiles,measurement,setting,value
Cn1c(-c2ccccc2C(F)(F)F)nnc1C12CCC(c3noc(C4CC(F)(F)C4)n3)(CC1)CC2 (library stock concentration (final ~1000-fold dilution): 10 mM),NF-kB SEAP reporter activity,[1]; agonist: LPS (TLR4) 0.1 ug/mL,1.22
same,NF-kB SEAP reporter activity,[1]; [4],0.41
same,NF-kB SEAP reporter activity,[1]; [5],0.827
same,NF-kB SEAP reporter activity,[1]; [6],1.16
Cn1c(-c2ccccc2C(F)(F)F)nnc1C12CCC(c3noc(C4CC(F)(F)C4)n3)(CC1)CC2,NF-kB SEAP reporter activity,[2]; [7],0.868
same,NF-kB SEAP reporter activity,[2]; [8],1.3
CCCCCCOC(=O)c1cc(=O)c(O)c2c(O)c(O)c(OC)cc2c1,NF-kB SEAP reporter activity,[2]; [9],1.03
same,NF-kB SEAP reporter activity,[2]; [10],1.23
CCCCCCOC(=O)c1cc(=O)c(O)c2c(O)c(O)c(OC)cc2c1 (library stock concentration (final ~1000-fold dilution): 1 mM),NF-kB SEAP reporter activity,[1]; agonist: LPS (TLR4) 0.1 ug/mL,1.14
same,NF-kB SEAP reporter activity,[1]; [4],0.931
same,NF-kB SEAP reporter activity,[1]; [5],0.872
same,NF-kB SEAP reporter activity,[1]; [6],0.85
CCOC(=O)C1=Cc2ccc(C(F)(F)C(F)(F)F)cc2N=C(N)C1 (library stock concentration (final ~1000-fold dilution): .1 mM),NF-kB SEAP reporter activity,[1]; agonist: LPS (TLR4) 0.1 ug/mL,1.34
same,NF-kB SEAP reporter activity,[1]; [4],1.25
same,NF-kB SEAP reporter activity,[1]; [5],1.09
same,NF-kB SEAP reporter activity,[1]; [6],1.17
CCOC(=O)C1=Cc2ccc(C(F)(F)C(F)(F)F)cc2N=C(N)C1,NF-kB SEAP reporter activity,"[2]; library stock concentration (final ~1000-fold dilution): .1 mM, cytotoxicity flag (confluency mask): not cytotoxic, agonist: Imiquimod (TLR7) […]",0.718
same,NF-kB SEAP reporter activity,"[2]; library stock concentration (final ~1000-fold dilution): .1 mM, cytotoxicity flag (confluency mask): not cytotoxic, agonist: MPLA (TLR4) […]",1.18
CCCN(CCC)C(=O)C1=Cc2ccc(-c3ccc(C(=O)N4CCCC4)cc3)cc2N=C(N)C1 (library stock concentration (final ~1000-fold dilution): 1 mM),NF-kB SEAP reporter activity,[1]; agonist: LPS (TLR4) 0.1 ug/mL,2.58
same,NF-kB SEAP reporter activity,[1]; [4],1.07
same,NF-kB SEAP reporter activity,[1]; [5],1.16
same,NF-kB SEAP reporter activity,[1]; [6],1.26
CCCN(CCC)C(=O)C1=Cc2ccc(-c3ccc(C(=O)N4CCCC4)cc3)cc2N=C(N)C1,NF-kB SEAP reporter activity,[2]; [9],1.22
same,NF-kB SEAP reporter activity,[2]; [10],1.82
Cl.Nc1ccn(C2OC(CO)C(O)C2O)c(=O)n1 (stereo not drawn) (library stock concentration (final ~1000-fold dilution): 10 mM),NF-kB SEAP reporter activity,[1]; agonist: LPS (TLR4) 0.1 ug/mL,0.959
same,NF-kB SEAP reporter activity,[1]; [4],1.65
same,NF-kB SEAP reporter activity,[1]; [5],1.16
same,NF-kB SEAP reporter activity,[1]; [6],1.35
Cl.Nc1ccn(C2OC(CO)C(O)C2O)c(=O)n1 (stereo not drawn),NF-kB SEAP reporter activity,[2]; [7],1.72
same,NF-kB SEAP reporter activity,[2]; [8],1.42
C=C1CC[C@@H]2[C@](C)(CO)[C@H](O)CC[C@@]2(C)[C@@H]1/C=C/C1=CCOC1=O,NF-kB SEAP reporter activity,[2]; [7],0.706
same,NF-kB SEAP reporter activity,[2]; [8],0.901
C=C1CC[C@@H]2[C@](C)(CO)[C@H](O)CC[C@@]2(C)[C@@H]1/C=C/C1=CCOC1=O (library stock concentration (final ~1000-fold dilution): 10 mM),NF-kB SEAP reporter activity,[1]; agonist: LPS (TLR4) 0.1 ug/mL,0.755
same,NF-kB SEAP reporter activity,[1]; [4],0.721
same,NF-kB SEAP reporter activity,[1]; [5],0.5
same,NF-kB SEAP reporter activity,[1]; [6],0.597
Cl.Cl.O=c1cc(CN2CCOCC2)occ1OCCCCCSc1ccnc2cc(C(F)(F)F)ccc12,NF-kB SEAP reporter activity,"[2]; library stock concentration (final ~1000-fold dilution): 10 mM, cytotoxicity flag (confluency mask): cytotoxic (confluency <70% of control), agonist: Imiquimod (TLR7) […]",0.953
same,NF-kB SEAP reporter activity,"[2]; library stock concentration (final ~1000-fold dilution): 10 mM, cytotoxicity flag (confluency mask): cytotoxic (confluency <70% of control), agonist: MPLA (TLR4) […]",0.895
Cl.Cl.O=c1cc(CN2CCOCC2)occ1OCCCCCSc1ccnc2cc(C(F)(F)F)ccc12 (library stock concentration (final ~1000-fold dilution): 10 mM),NF-kB SEAP reporter activity,[3]; agonist: LPS (TLR4) 0.1 ug/mL,0.81
same,NF-kB SEAP reporter activity,[3]; [4],0.603
same,NF-kB SEAP reporter activity,[3]; [5],0.59
same,NF-kB SEAP reporter activity,[3]; [6],0.529
Nc1ncnc2[nH]nc(Nc3ccc(F)cc3)c12,NF-kB SEAP reporter activity,[2]; [7],1.13
same,NF-kB SEAP reporter activity,[2]; [8],2.6
Fc1ccc(CNc2ncnc3ccc(F)cc23)cc1 (library stock concentration (final ~1000-fold dilution): 10 mM),NF-kB SEAP reporter activity,[1]; agonist: LPS (TLR4) 0.1 ug/mL,2.47
same,NF-kB SEAP reporter activity,[1]; [4],1.19
same,NF-kB SEAP reporter activity,[1]; [5],1.06
same,NF-kB SEAP reporter activity,[1]; [6],1.25
